Bioassay records from PubChem BioAssay.
A selection: hits, their analogues and other compounds. The true share with any hit is near 19%.
DT40 TDP1 CPT = growth inhibition of DT40 Tdp1-/-;hTDP1 cells with camptothecin (screen for TDP1 inhibitors); hit rate 12% among 420,000; chicken DT40 Tdp1-/-;hTDP1 cells + 20 nM CPT, ATP luminescence, 48 h; Potency, µM (doses to about 46.2 µM), inactives show top-dose activity change, negative = growth inhibition, most hits filed as inhibitors; AID 686979; also: potency is read from the fitted curve at half-maximal effect; nearly all actives have a fitted effect of over 55% in size
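Cell growth measured by CellTiter-Glo luminescence after a minimum 48 h, 37 C compound exposure with 20 nM CPT in Tdp1-knockout DT40 cells stably expressing hTDP1, seeded 400/well; qHTS titration format.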
HT1080 IDH1KD tx = kills HT-1080 cells with IDH1 knockdown; HT-1080 IDH1 knockdown viability, ATP luminescence, 48 h; Potency, µM (doses to about 46.1 µM), inactives show top-dose activity, negative = toxicity, hits mostly cytotoxic; hit rate 2% among 360,000;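 also: potency is read from the fitted curve at half-maximal effect; 0% = DMSO wells and -100% = cell-free medium wells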
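After a 2 h attachment period, IDH1KD HT-1080 cells took pin-transferred compound for 48 h at 37 °C; ATP-based luminescence after 10 min room-temperature reagent incubation reported viability.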
HT1080-NT tox = kills 2HG-producing HT-1080-NT fibrosarcoma cells | hit rate 1.6% among 360,000 | Potency, µM (highest dose often 46.1 µM), inactives show at the highest dose activity, negative = less viability, hits mostly cytotoxic | AID 686970 | HT-1080-NT fibrosarcoma viability, CellTiter-Glo ATP luminescence, 48 h;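 also: NT is the 2HG producing partner of a matched IDH1 knockdown line; potency is read from the fitted curve at half-maximal effect; 0% = DMSO-treated cells and -100% = media-only wells without cells; nearly all actives have a fitted effect of over 55% in size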
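750 cells/well, RPMI + 5% FBS; 2 h settle, compound pin-transfer, 48 h at 37 degrees C. CellTiter-Glo 10 min RT, luminescence. Normalized to DMSO and media-only wells.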
IL-1B inflam inh = inflammasome signaling inhibition, IL-1 beta readout; THP-1 LPS/ATP IL-1B secretion, AlphaLISA, 16 h; hits give low values; activity change, % at 57.5 µM; hit rate 4.7% among 360,000; in the data active = activity change below about -50%; inconclusive = mostly about -30% to -49%
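Secreted IL-1B measured by AlphaLISA bead assay after 16 h compound exposure of THP-1 cells; compounds (final up to 57.5 uM) added 1 h before LPS (250 ng/mL) and ATP (1.25 mM) stimulation; lower signal means less secretion.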
TDP1 cell noCPT = qHTS for Inhibitors of human tyrosyl-DNA phosphodiesterase 1 (TDP1): qHTS in cells in absence of CPT | DT40 Tdp1-/- hTDP1 cells, no CPT, ATP luminescence, 48 h | Potency, µM (top dose mostly 46.2 µM), inactives show at the highest dose activity change, negative = growth inhibition, usual class: inhibitors | hit rate 15% among 420,000 | AID 686978, 2013; also: potency is read from the fitted curve at half-maximal effect; nearly all actives have a fitted effect of over 55% in size
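Chicken DT40 Tdp1-/- cells complemented with human TDP1, screened without camptothecin (DMSO vehicle only), 400 cells/well. Compounds pin-transferred, cells incubated at 37 °C for at least 48 hr. Growth read as ATP-dependent luminescence (CellTiter-Glo, 30 min at RT).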
* = called active by the depositor; u = inconclusive; x = no result shown. Unless noted, calls follow the shape of the dose curve; as a rule, active = well fitted curve in the direction sought with a large enough effect; inconclusive = small, poorly fitted or top-dose-only effect, or another doubt; inactive = no such curve, though single readings can be large; an effect the other way counts as inactive or inconclusive. Unless noted, % is scaled to controls: 0 for no effect and ±100 for the full control effect.

SMILES	DT40 TDP1 CPT	HT1080 IDH1KD tx	HT1080-NT tox	IL-1B inflam inh	TDP1 cell noCPT
COc1ccc(-c2c(C#Cc3ccsc3)c3cc(Br)ccc3n2C)cc1	u	-1%	-1%	9	21µM*
O=C(CSC1=NCCS1)NCc1ccco1	13µM*	0%	3%	27	12µM*
CC(=O)CSc1nnc(-c2ccc(S(=O)(=O)N3CCC(C)CC3)cc2)o1	-6%	18%	17%	14	-6%
CCCCNC(=O)C(NC(=O)c1cnc(C)cn1)C(=O)c1ccccc1 (stereo unspecified)	-3%	18%	14%	-10	0%
CCOC(=O)c1ccc(-c2ccc(/C=N/NC(=O)CN(c3ccccc3Cl)S(C)(=O)=O)o2)cc1	u	-13%	-6%	-9	23µM*
CC(Nc1n[nH]c(=O)[nH]c1=O)C(=O)N/N=C/c1cccs1 (stereo unspecified)	-2%	16%	14%	-11	-6%
CCN(CC(=O)Nc1ccccc1OC)C(=O)c1ccc(NC(=O)c2cccs2)cc1	u	-9%	0%	-24	u
Cc1nn(C)c(C)c1CNC(=O)c1cnn2c1NC(c1ccccc1)CC2C(F)(F)F (stereo unspecified)	u	0%	-4%	-4	-21%
CCOc1cc(/C=N/NC(=O)c2ccc(NC(=O)C3CC3)cc2)ccc1O	u	-4%	-8%	u	-18%
CCN1CCN(C(c2ccccc2)c2nnnn2C(C)(C)C)CC1 (stereo unspecified)	-4%	11%	14%	0	2%
Cc1ccc(NC(=O)CN2C(=O)c3cccnc3Oc3ccc(Cl)cc32)cc1	21µM*	x	x	x	29µM*
O=C(c1ccc(COc2ccc(Br)cc2)o1)N1N=C(C(F)F)CC1(O)C(F)F (stereo unspecified)	u	21µM*	u	u	u
O=C(Cc1cnn(-c2ccccc2)c1)c1ccc(O)c(O)c1O	21µM*	-3%	-13%	41	u
COCCC(=O)N1CCC(Oc2ccc(C(=O)N3CCCCCCC3)cc2)CC1	u	2%	-5%	44	u
CSc1nc2ccccc2n1CC(=O)Nc1cc(C(F)(F)F)ccc1N1CCOCC1	21µM*	-25%	-22%	0	16µM*
Cc1cccc(Cn2c(SCc3ccc(C(=O)NCc4ccccc4F)cc3)nc3ccncc32)c1	u	x	x	x	23µM*
COc1ccc(NC(=O)c2ccc3ccccc3n2)cc1S(=O)(=O)Nc1ccccc1Cl	u	0%	3%	9	23µM*
Cc1ccc(N(CC(=O)NCCc2ccccc2C)S(=O)(=O)N(C)C)cc1	-20%	x	x	x	u
COc1ccc(N2CCN(CCCNC(=O)Nc3ccccc3Cl)CC2)cc1	u	x	x	x	21µM*
O=C(NNc1c(Cl)cccc1Cl)c1sc2ccccc2c1Cl	9%	u	-25%	x	-24%
O=C(c1cc2cc(Cl)ccc2[nH]1)N1CCc2ccccc2C1	u	7%	15%	8	-46%
Cn1cccc1C(=O)N1CCC2(CCCN(C(=O)Nc3ccccc3)C2)CC1	6%	x	x	x	0%
CCc1ccc(OCC(=O)Nc2ncn[nH]2)c(Br)c1	-7%	x	x	x	0%
O=C(Nc1nnc(CC2=CCCCC2)s1)Nc1ccccc1F	u	33µM*	-8%	52	u
COc1cccc(OCC(=O)NCC2CCCO2)c1 (stereo unspecified)	2%	0%	-1%	0	12%
SMILES	DT40 TDP1 CPT	HT1080 IDH1KD tx	HT1080-NT tox	IL-1B inflam inh	TDP1 cell noCPT
COc1cc(/C=N/NC(=O)c2cc(-c3c(C)nn(-c4ccccc4)c3C)n[nH]2)ccc1O	23µM*	-14%	-9%	-29	u
Oc1c(C(Nc2ccccn2)c2ccccc2F)ccc2cccnc12 (stereo unspecified)	u	x	x	x	16µM*
Cc1cccc(C)c1OCC(=O)Nc1cccc(S(=O)(=O)N2CCCC2)c1	u	0%	1%	-25	13µM*
Cc1ccc2oc(C(=O)N(Cc3ccncc3)CC3CCCO3)c(C)c2c1 (stereo unspecified)	u	-7%	-10%	2	u
COc1cc(/C=C2/C(=O)N(c3ccc(C)c(C)c3)N=C2C)cc([N+](=O)[O-])c1O	-9%	0%	2%	4	23%
CC(C)c1ccc(/C=C2\SC(=S)N(CCC(=O)NCCCn3ccnc3)C2=O)cc1	u	-22%	u	-11	u
CC1CCCCN1C(=O)CSc1nc(C2CC2)nc2c1cnn2-c1ccccc1 (stereo unspecified)	u	8%	0%	-91*	u
C=CCc1ccc(O)c(-c2cc(CC=C)ccc2O)c1	15µM*	-8%	7%	14	21µM*
CC(=O)c1cc(-c2ccc(F)cc2)n(CCC(=O)Nc2nc3c(C)cccc3s2)c1C	u	x	x	x	13µM*
Cn1c(=O)c2cc(NC(=S)NCc3ccccc3F)ccc2n1Cc1ccccc1	16µM*	-2%	-1%	-14	15µM*
Cc1ccc(/C(N)=N/OC(=O)c2cccc(Cn3cc(C(F)(F)F)ccc3=O)c2)cc1	u	u	u	-68*	18µM*
COC(=O)c1cc(C)nc2c1c(=O)nc(SCc1ccccc1Cl)n2C1CC1	-20%	x	x	x	-6%
CCN(CC)S(=O)(=O)c1cccc(NC(=O)CNc2cccc(S(=O)(=O)N3CCCC3)c2)c1	1µM*	-25%	-24%	-9	1.2µM*
COc1cccc(-c2cc(-c3cccnc3)nc(N)c2C#N)c1	2%	-21%	1%	u	-9%
CCN(C(=O)c1ccc2c(c1)N(Cc1cccc(Cl)c1)C(=O)c1ccccc1S2=O)c1ccccc1 (stereo unspecified)	u	x	x	x	16µM*
CCc1ccccc1-n1nnc(-c2nsc(NC(=O)c3ccc(C)c(C)c3)n2)c1C	u	x	x	x	18µM*
CC(C)(C)CC(C)(C)NC(=S)NC1CCN(Cc2ccccc2)CC1	5.2µM*	0%	-1%	-104*	4.6µM*
Cc1nn(-c2ccccc2)c2c1N(CCCC(=O)NC(C)c1ccccc1)C(=O)CS2 (stereo unspecified)	15µM*	x	x	x	u
Cc1cc(CN2CCN(c3ccccc3F)CC2)cs1	-28%	x	x	x	u
CC1CC(=O)N(c2ccc(NCCc3ccccc3)c([N+](=O)[O-])c2)C1=O (stereo unspecified)	4%	-2%	5%	-5	-5%
CCOc1ccccc1NC(=O)Cn1c(=O)n(Cc2ccco2)c(=O)c2ccc(C(=O)NC3CCCC3)cc21	u	x	x	x	23µM*
C/C(=N\NC(=O)c1ccccc1F)c1cccc(NC(=O)c2ccc(C)cc2)c1	u	-4%	0%	-4	16µM*
CCC1CCC(N2CCN(c3cccc(OC)c3)CC2)CC1 (stereo unspecified)	8%	-4%	4%	-7	3%
O=C(COC(=O)CCS(=O)(=O)c1ccc(Cl)cc1)NC1CCCCC1	-1%	15%	18%	-1	6%
COc1ccc(-c2noc(CSc3nnc(CCc4ccccc4)n3-c3ccccc3)n2)cc1OC	15µM*	u	u	-10	16µM*
COc1cc(/C=C2/SC(N)=NC2=O)ccc1Oc1ccc([N+](=O)[O-])cc1[N+](=O)[O-]	3.3µM*	-8%	-6%	8	2.9µM*
